Compounds without any hit were thinned out: in the full panel of roughly 83,000, 20% have a hit.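 Plates (96-well) were seeded with cells, treated with compound at one concentration, and incubated for 48 hours before percent growth was determined.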 Activity calls are given as the source filed them. How the source made its calls: active means growth percent below 10; inactive means the rest.
test system: MDA-MB-468 breast; assay: NCI-60 one-dose screen, 48 h (100 = growth as untreated, 0 = no growth, -100 = all killed); conditions: 10 µM unless noted

SMILES | growth
CCOC(=O)N1CCN(S(=O)(=O)c2oc(-c3ccc(Cl)cc3)nc2C#N)CC1 | 86.5% (inactive)
O=C1OCC/C1=C\OCCCO/C=C1\CCOC1=O | 92.8% (inactive)
COc1ccc(C(=O)/C=C/c2cc3ccccc3n3nnnc23)cc1 | 96.8% (inactive)
Cc1cc(NCCCN(C)C)c2ccc3c(ccc4c(NCCCN(C)C)cc(C)nc43)c2n1 | -88.9% (active)
O=C(c1ccc(Cl)cc1)C1[C@H](c2ccc(Cl)cc2)[C@@H](c2ccccc2)NC12C(=O)Nc1ccccc12 (stereo not given in full) | 50.7% (inactive)
NCCNC(=O)c1cccc(COc2ccccc2NC(=O)c2cc(Cl)c(Cl)[nH]2)c1 | 96% (inactive)
CN(C)CCOc1nc2c3cc([N+](=O)[O-])ccc3nn2c2ccccc12 | 60.2% (inactive)
Cc1cc(C2(c3ccc(O)c(C)c3)OS(=O)(=O)c3ccccc32)ccc1O | 98.9% (inactive)
O=C(OC[C@H]1O[C@H](OC(=O)c2cc(O)c(O)c(OC(=O)c3cc(O)c(O)c(O)c3)c2)[C@H](OC(=O)c2cc(O)c(O)c(OC(=O)c3cc(O)c(O)c(O)c3)c2)[C@@H](OC(=O)c2cc(O)c(O)c(OC(=O)c3cc(O)c(O)c(O)c3)c2)[C@@H]1OC(=O)c1cc(O)c(O)c(OC(=O)c2cc(O)c(O)c(O)c2)c1)c1cc(O)c(O)c(OC(=O)c2cc(O)c(O)c(O)c2)c1 | 54.1% (inactive)
S=c1[nH]nc(-c2cc3ccc2CCc2ccc(cc2)CC3)n1C1CC1 | 106% (inactive)
O=C(c1ccccc1)N(CCCl)C(=O)N(CCCl)C(=O)c1ccccc1 | 111% (inactive)
O=c1ccc2ccc(OCCN3CCCCC3)cc2o1 | 105% (inactive)
Cc1ccc(NC(=O)Cn2c(Br)nc3c2c(=O)n(C)c(=O)n3C)cc1 | 10.4% (inactive)
COc1ccc(/C=C2\Oc3cc(OCCCN4CCCC4)ccc3C2=O)c(OC)c1 | 62% (inactive)
Cn1cc(-c2nonc2-c2cn(C)c3ccccc23)c2ccccc21 | 30.3% (inactive)
Cc1ccc(C)c(COc2cc(NC(=O)c3ccc4c(c3)OCO4)ccc2N(C)S(C)(=O)=O)c1 | -29.6% (active)
O=c1nc(NO)[nH]c(=O)n1Cc1ccc(F)cc1 | 107% (inactive)
CC(=O)c1cc2c(cc1F)C(C)(C)CCC2(C)C | 101% (inactive)
CO[C@@]12C=C[C@@]34CCC(=O)N3c3ccccc3[C@@H](O1)C4C2 | 108% (inactive)
O=C1/C(=C/c2cccc(F)c2)Cc2ccccc21 | 107% (inactive)

SMILES | growth
COc1cc2nc(-c3cccc4cccnc34)nc(NC3CCN(Cc4ccccc4)CC3)c2cc1OC | -78.5% (active)
COc1ccc(-c2nc3cc(Cl)c(Cl)cc3n2CC(=O)N=Nc2c(O)[nH]c3ccc(OC)cc23)cc1 | 42.4% (inactive)
COc1ccc(Cl)cc1NC(=O)c1cc2c(n1C)-c1nc(NC(=O)C(C)(C)C)sc1CC2 | 96.7% (inactive)
CCCCn1c(-c2ccc(C(=O)O/N=C(\N)c3ccc4ccccc4c3)cc2)nc(-c2ccccc2)c1-c1ccccc1 | 79.9% (inactive)
Cc1ccc(-c2nc3nc(-c4ccc(F)cc4)nc(N4CCCNCC4)c3o2)cc1 | -75.5% (active)
CCCCCCCCn1ccc2cc(NC(=O)CN3CCN(c4cc(C)nc(Cl)n4)CC3)ccc21 | 56.6% (inactive)
C#CC(F)(F)[C@]1(O)CCC2C3CCC4=CC(=O)CCC4=C3[C@@H](c3ccc(N(C)C)cc3)C[C@@]21C (stereo not given in full) | 101% (inactive)
CCN(CC)CCNc1ccc(CO)c2oc3cc(Cl)ccc3c(=O)c12 | 68.1% (inactive)
CNc1ccc(-c2cc(=O)oc3ccc(Cl)cc23)cc1 | 39.5% (inactive)
CN(C)CCCC1(c2ccc(F)cc2)OCc2cc(-c3cccc4[nH]ccc34)ccc21 (stereo not given) | -34.5% (active)
CC(=O)Oc1ccc(C2(c3ccc(OC(C)=O)cc3)C(=O)Nc3ccccc32)cc1 | 46.2% (inactive)
CC(=O)N(N=Nc1ccccc1)c1cccc2ccccc12 | 84.7% (inactive)
COc1nc2c(c(=O)n1C)CN(c1ccccc1)C(=O)CN2C | 4.41% [100 µM] (active)
COc1cc2cc(COc3nccc(-c4ccc(Cl)cc4)n3)c(=O)[nH]c2cc1OC | 80.1% (inactive)
OC(c1cc(-c2ccc(Cl)cc2)nc2c(Cl)cccc12)C1CCCCN1 (stereo not given) | -86.7% (active)
C=C1C(=O)O[C@H]2[C@H]1CCC(/C=N/c1ncc(Br)cc1N)=C\CC[C@@]1(C)O[C@@H]21 | -51% (active)
O=C(Nc1cc(Br)ccn1)c1cc2cc(Nc3nc(-c4ccccc4)nc4ccccc34)ccc2oc1=O | 123% (inactive)
COc1ccc(Nc2nc(N)nc3c2CCc2occc2-3)cc1 | 101% (inactive)
COc1ccc(/C=N/C2=C(C#N)C(c3ccccc3[N+](=O)[O-])c3ccc4ccccc4c3O2)cc1 (stereo not given) | 104% (inactive)
COc1ccc(C(=S)N2CCN(c3cccc(Cl)c3)CC2)cc1 | 88.4% (inactive)
